Test results published in PMC5540273 (PLoS ONE, 2017).
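Also: KINOMEscan kinase panel screen.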

The molecules below were run on LATS1. Conditions: concentration: 1 μM, replicates: in singlicate; n = 1.
In the case of `Cc1c(Cn2c3ccccc3n3c(=O)cc(N4CCOCC4)nc23)cccc1C(F)(F)F` [GSK2306394], the “%Inh” value is reported as 0%. In the case of `Fc1ccc(-c2nc[nH]c2-c2ccncc2)cc1` [SB-217360], the “%Inh” value is reported as 0%. In the case of `COc1cccc(CNC(=O)NC2CCN(c3ccnc(Nc4ccc(F)cc4)n3)C2)c1` (stereo not shown) [GSK1379723], the “%Inh” value is reported as 10%. `Cc1ccccc1-c1cc(-c2c[nH]nc2-c2ccccn2)ccn1` [GW680061] was tested, and the “%Inh” value was 0%. `COC(=O)C(NC(=O)NC1CCN(c2ccnc(Nc3ccc(F)cc3)n2)C1)c1ccccc1` (stereo not shown) [GSK1379712] was tested, and the “%Inh” value was 13%. With `O=C1NC(=O)C(c2ccc(Cl)cc2)=C1Nc1ccc(O)cc1` [SB-340867] the “%Inh” value was 17%. `COc1cc2ncnc(Nc3cccc(Br)c3)c2cc1OC.Cl` [GI230329] was tested, and the “%Inh” value was 0%. With `COC(=O)c1cccc(NC(=O)NC2CCN(c3ccnc(Nc4ccc(F)cc4)n3)C2)c1` (stereo not shown) [GSK1379725] the “%Inh” value was 0%. For `COc1ccc2cc(-c3nc(-c4ccccc4C(C)C)[nH]c3-c3ccncc3)ccc2c1` [SB-660566], the “%Inh” value was 0%. In the case of `CC(=O)c1c(C)c2cnc(Nc3ccc(N4CCNCC4)cn3)nc2n(C2CCCC2)c1=O`, the “%Inh” value is reported as 15%. In the case of `CCc1ccc(-c2ccc3c(c2)-c2n[nH]cc2S(=O)(=O)N3C)cc1`, the “%Inh” value is reported as 0%. In the case of `CC(=O)c1c(C)c2cnc(Nc3ccn(C)n3)nc2n(C2CCCC2)c1=O`, the “%Inh” value is reported as 0%. `CC(C)c1cc(-c2ccc3c(N)n[nH]c3c2)nc(N)n1` [GSK2250882] was tested, and the “%Inh” value was 0%. In the case of `COc1ccc(Nc2nccc(N3CCC(NC(=O)C(C)c4ccc(Cl)cc4)CC3)n2)cc1` (stereo not shown) [GSK1379812], the “%Inh” value is reported as 32%. In the case of `Cc1ccc(NC(=O)c2ccc(Cl)cc2)cc1-c1ccc(C(=O)Nc2ccncc2)cc1` [GSK1398467], the “%Inh” value is reported as 0%. `Cl.Cl.Cl.N#Cc1ccc(CCNc2nccc(-c3cccc(CN4CCNCC4)c3)n2)cc1` [GSK2137462] was tested, and the “%Inh” value was 15%. `CCCCc1nn2ncccc2c1-c1ccnc(NC2CC2)n1` [GW684374] was tested, and the “%Inh” value was 0%. For `COc1cccc(NC(=O)Nc2ccc(C)c(-c3ccc(C(=O)Nc4ccncc4)cc3)c2)c1` [GSK1398474], the “%Inh” value was 0%. For `Cc1ccc(-c2nc(Nc3ccncc3)c3ccccc3n2)s1` [GSK189015], the “%Inh” value was 0%. `CS(=O)(=O)CCNCc1nc(-c2ccc3ncnc(Nc4ccc(OCc5ccccc5)c(Cl)c4)c3c2)cs1.Cl` [GW582764] was tested, and the “%Inh” value was 0%. In the case of `COC(=O)c1cccc(NC(=O)NC2CCN(c3ccnc(Nc4ccc(OC)cc4)n3)C2)c1` (stereo not shown) [GSK1379746], the “%Inh” value is reported as 0%. With `CC[C@@H]1CO[C@H](C(=O)Nc2ccccc2)CN1c1cc(-c2ccc3c(N)n[nH]c3c2)nc(NC)n1` [GSK2376236] the “%Inh” value was 0%. For `CS(=O)(=O)Cc1ccc(Nc2nccc(-c3c(-c4cccc(NC(=O)C5CCCCC5)c4)nn4ncccc34)n2)cc1` [GSK350559], the “%Inh” value was 0%. With `CSc1ccc(-c2nc3n(c2-c2ccncc2)CCC3)cc1` [SKF-105561] the “%Inh” value was 31%. `Cc1cnc(N)c(/C=C/c2cncc(C(=O)NCCc3ccc(Cl)cc3Cl)c2)c1.Cl` [GSK190937] was tested, and the “%Inh” value was 0%. With `CNC(=O)c1ccc(C)c(-n2c(C)cc(OCc3ccc(F)cc3F)c(Br)c2=O)c1` the “%Inh” value was 0%. `CCn1c(-c2c(N)noc2C)nc2cnccc21` [SB-737856] was tested, and the “%Inh” value was 0%. For `O=c1cc(N2CCOCC2)nc2n(Cc3ccccc3F)ccn12` [GSK2297428], the “%Inh” value was 0%. With `Fc1ccc(-c2nc3n(c2-c2ccncc2)CCS3)cc1` [GI98581] the “%Inh” value was 2%. In the case of `Fc1ccc(-c2nn3cccc(F)c3c2-c2ccncc2)cc1` [GW475620], the “%Inh” value is reported as 12%. For `COc1ccc(CSc2nnc(-c3ccc4nccn4c3)o2)cc1C(F)(F)F`, the “%Inh” value was 24%. In the case of `CC(C)c1ccc(O)cc1Nc1ccnc2ccc(C(F)(F)F)cc12` [GW482059], the “%Inh” value is reported as 0%. In the case of `Cc1ccc(NC(=O)Nc2ccccc2F)cc1-c1ccc(C(=O)Nc2ccncc2)cc1` [GSK1398477], the “%Inh” value is reported as 0%. In the case of `Cc1ccc(NC(=O)Nc2ccc(Cl)cc2)cc1-c1ccc(C(=O)Nc2ccncc2)cc1` [GSK1398472], the “%Inh” value is reported as 2%. For `Cc1c(Cn2c(C)c(C)n3c(=O)cc(N4CCOCC4)nc23)cccc1C(F)(F)F` [GSK2328680], the “%Inh” value was 86%. With `O=C(Nc1n[nH]c2nc(-c3cccs3)c(Br)cc12)C1CC1` [SB-735297] the “%Inh” value was 11%. For `Cc1cccc2c(-c3ccncn3)c(-c3ccc(F)cc3)nn12` [GW515532], the “%Inh” value was 0%.
